Our source for the Potency values is PubChem BioAssay (NCATS).

Results filed as inconclusive are left out. The source made the active and inactive calls. The call rests on the fitted dose curve; in most records, active means well fitted curve in the direction sought with a large enough effect; inconclusive means small, poorly fitted or top-dose-only effect, or another doubt; inactive means no such curve, though single readings can be large; an effect the other way counts as inactive or inconclusive.

Test [1] can be described thus: S16 Schwann cell viability assay (CellTiter-Glo assay) (AID 624031).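 Further: native untransfected S16 rat Schwann cells; nearly all actives have a fitted effect of over 70% in size.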 The gist of the method: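 Counter-screen for cytotoxicity: parental S16 rat Schwann cells lacking the PMP22 reporters, treated 24 h with compound, viability from cellular ATP by CellTiter-Glo luminescence, normalized to DMSO (0%) and no-cell wells.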
The subject of another test is AA1029. Kind of test: qHTS profiling for inhibitors of Plasmodium falciparum proliferation (AID 504749). Further: nearly all actives have a fitted effect of over 60% in size. Further: potency means the concentration at half of the fitted maximal effect. The note with it: P. falciparum in erythrocytes, SYBR Green DNA, 72 h; series mostly up to 28.7 µM. The gist of the method:
(§1)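 Readout was DNA-dye fluorescence from lysed cultures, ex 485/em 535 nm. Parasitized red cells had grown 72 h with compound; data scaled between 0.29 uM artemisinin and DMSO wells and corrected using vehicle-only plates.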

In another test the test system is ATS189. Described as above. The note with it: P. falciparum in erythrocytes, SYBR Green DNA, 72 h; series mostly up to 28.7 µM. The procedure, abridged: as §1
In a further test the test system is CP194. Described as above. The note with it: P. falciparum in erythrocytes, SYBR Green DNA, 72 h; series mostly up to 28.7 µM. The procedure, abridged:
as §1

A further test deals with CP203. The test is described as above. The note with it: P. falciparum in erythrocytes, SYBR Green DNA, 72 h; series mostly up to 28.7 µM. The gist of the method: as §1
In another test the test system is CP237. The test is described as above. The note with it: P. falciparum in erythrocytes, SYBR Green DNA, 72 h; series mostly up to 28.7 µM. The procedure, abridged:
as §1

The next test has as its system CP247. The description is as above. The note with it: P. falciparum in erythrocytes, SYBR Green DNA, 72 h; series mostly up to 28.7 µM. The gist of the method: as §1
In a further test the test system is CP250. Described as above. The note with it: P. falciparum in erythrocytes, SYBR Green DNA, 72 h; series mostly up to 12.8 µM. The gist of the method:
as §1

For a further test, the system named is CP268. Described as above. The note with it: P. falciparum in erythrocytes, SYBR Green DNA, 72 h; series mostly up to 28.7 µM. The procedure, abridged: as §1
Another test has as its system CP325. Described as above. The note with it: P. falciparum in erythrocytes, SYBR Green DNA, 72 h; series mostly up to 28.7 µM. The procedure, abridged:
as §1

The next test relates to Dd2. Described as above. The note with it: P. falciparum in erythrocytes, SYBR Green DNA, 72 h; series mostly up to 28.7 µM. The procedure, abridged: as §1
Another test has as its system GB4. The test is described as above. The note with it: P. falciparum in erythrocytes, SYBR Green DNA, 72 h; series mostly up to 28.7 µM. The procedure, abridged:
as §1

The subject of a further test is JCK. The test is described as above. The note with it: P. falciparum in erythrocytes, SYBR Green DNA, 72 h; series mostly up to 28.7 µM. The procedure, abridged: as §1
For the next test, the system named is P93_24. Described as above. The note with it: P. falciparum in erythrocytes, SYBR Green DNA, 72 h; series mostly up to 28.7 µM. The gist of the method:
as §1

The next test concerns P94_40. The test is described as above. The note with it: P. falciparum in erythrocytes, SYBR Green DNA, 72 h; series mostly up to 28.7 µM. The procedure, abridged:
as §1

Another test relates to PC15. Described as above. The note with it: P. falciparum in erythrocytes, SYBR Green DNA, 72 h; series mostly up to 28.7 µM. The gist of the method: as §1
The next test relates to PC26. The test is described as above. The note with it: P. falciparum in erythrocytes, SYBR Green DNA, 72 h; series mostly up to 28.7 µM. The gist of the method:
as §1

The subject of a further test is PC49. The description is as above. The note with it: P. falciparum in erythrocytes, SYBR Green DNA, 72 h; series mostly up to 28.7 µM. The gist of the method: as §1
The test system of a further test is TAB109. Described as above. The note with it: P. falciparum in erythrocytes, SYBR Green DNA, 72 h; series mostly up to 12.8 µM. The gist of the method:
as §1

Another test deals with TAB113. Described as above. The note with it: P. falciparum in erythrocytes, SYBR Green DNA, 72 h; series mostly up to 28.7 µM. The procedure, abridged:
as §1

`CNC[C@H](O)c1ccc(O)cc1`: the Potency result (in test [1]; with AA1029; in the test with ATS189; in the test on CP194; in the test on CP203; in the test with CP237) was “inactive” throughout. Besides, the Potency entry in the test with CP247, with CP250, with CP268, with CP325, in the test with Dd2 and in the test with GB4 was “inactive” throughout. Further, the Potency entry in the test with JCK, in the test on P93_24, with P94_40, in the test on PC15, in the test on PC26 and with PC49 was “inactive” throughout. Also, the Potency result in the test with TAB109 and with TAB113 was “inactive” in each case.

On to `C[N+]1(C)[C@@H]2CC[C@H]1CC(OC(=O)[C@@H](CO)c1ccccc1)C2` (stereo not given in full), for which the Potency result (in test [1]; in the test with AA1029; in the test with ATS189; in the test with CP194; with CP203; with CP237) was “inactive” in each case. Further, the Potency entry in the test on CP247, in the test with CP250, in the test on CP268, with CP325, in the test with Dd2 and with GB4 was “inactive” throughout. Besides, the Potency entry in the test with JCK, in the test on P93_24, in the test with P94_40, in the test on PC15, in the test with PC26 and with PC49 was “inactive” each time. Moreover, the Potency result in the test on TAB109 and with TAB113 was “inactive” throughout.

As to `NCC[C@H](O)C(=O)N[C@H]1C[C@@H](N)[C@@H](O[C@H]2O[C@@H](CN)[C@@H](O)[C@@H](O)[C@@H]2N)[C@@H](O[C@H]2O[C@@H](CO)[C@@H](O)[C@@H]2O)[C@@H]1O`, the Potency result (in [1]; in the test on AA1029; with ATS189; with CP194; in the test with CP203; in the test on CP237) was “inactive” throughout. Also, the Potency entry in the test with CP247, with CP250, in the test with CP268, with CP325, with Dd2 and in the test with GB4 was “inactive” throughout. The Potency entry with JCK, with P93_24, in the test with P94_40, in the test on PC15, with PC26 and in the test with PC49 was “inactive” in each case. In addition, the Potency result with TAB109 is “inactive”.

Take `CC(=O)OCC(=O)[C@@H]1CC[C@H]2[C@H]3CC[C@H]4C[C@@H](O)CC[C@]4(C)[C@@H]3C(=O)C[C@@]12C`: the Potency entry (in [1]; in the test with AA1029; with ATS189; with CP194; in the test on CP203; with CP237) was “inactive” in each case. The Potency entry in the test on CP247, in the test on CP250, in the test on CP268, in the test on CP325, with Dd2 and in the test with GB4 was “inactive” throughout. The Potency result in the test with JCK, in the test on P93_24, in the test on P94_40, with PC15, in the test on PC26 and in the test on PC49 was “inactive” throughout. Moreover, the Potency entry in the test with TAB109 and in the test with TAB113 was “inactive” throughout.

For `CC[C@]1(c2cccc(O)c2)CCCCN(C)C1`, the Potency entry (in [1]; with CP247; with CP250; in the test on JCK; with P93_24; with PC49) was “inactive” each time. Besides, the Potency entry with TAB109 and in the test on TAB113 was “inactive” in each case. The Potency with CP237 is 3.16 µM (active); in the test on Dd2 it was 3.16 µM (active); in the test on GB4, 4.55 µM (active).

For `C[N+]1([O-])[C@@H]2CC[C@H]1CC(OC(=O)[C@@H](CO)c1ccccc1)C2` (stereo not given in full), the Potency entry (in [1]; in the test on AA1029; in the test with ATS189; in the test on CP194; in the test on CP203; with CP237) was “inactive” throughout. The Potency entry in the test on CP247, with CP250, with CP268, with CP325, with Dd2 and with GB4 was “inactive” in each case. Also, the Potency result with JCK, in the test with P93_24, with P94_40, in the test on PC15, in the test with PC26 and with PC49 was “inactive” each time. Besides, the Potency result with TAB109 and in the test with TAB113 was “inactive” throughout.

As to `N[C@H]1C[C@H]1c1ccccc1`, the Potency result (in [1]; with AA1029; in the test on ATS189; with CP194; in the test with CP203; in the test with CP237) was “inactive” throughout. In addition, the Potency entry with CP247, in the test with CP250, in the test on CP268, with CP325, in the test on Dd2 and with GB4 was “inactive” throughout. Moreover, the Potency entry in the test with JCK, with P93_24, with P94_40, in the test with PC15, in the test with PC26 and in the test with PC49 was “inactive” throughout. Also, the Potency result in the test on TAB109 and in the test with TAB113 was “inactive” in each case.
